What was measured:
Assay in all cases: DAPPL (digital affinity profiling via proximity ligation, sequencing); 10 mM Tris-HCl pH 7.5, 50 mM NaCl, 1 mM DTT, 4% glycerol, room temperature, 30 min; GST-TFs on glutathione beads, 16-mer random dsDNA library, 0.1% formaldehyde crosslink after washing; high values mean tight binding
[1] = biological target: T1, FEV (Homo sapiens, UniProt Q99581 1-238); conditions: protein: recombinant; tags: N-terminal GST; dsDNA, one strand shown
T1 sequence: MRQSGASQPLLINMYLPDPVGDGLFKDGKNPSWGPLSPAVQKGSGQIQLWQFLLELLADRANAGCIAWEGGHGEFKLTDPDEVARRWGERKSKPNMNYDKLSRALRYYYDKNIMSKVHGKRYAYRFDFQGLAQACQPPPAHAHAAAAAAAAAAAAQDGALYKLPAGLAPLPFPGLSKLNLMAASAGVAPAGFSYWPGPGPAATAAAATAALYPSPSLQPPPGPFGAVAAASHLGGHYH
Summary of the method: (§1)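 In yeast, human transcription factors were expressed with a GST fusion, then pulled down on glutathione beads and given DNA barcodes. Pooled with a tag-only sample, they were exposed to 200 nmole of a 16-mer random double-stranded DNA library (Tris/NaCl/DTT/glycerol buffer, room temperature, 30 min), washed, crosslinked with 0.1% formaldehyde, proximity-ligated using BsaI/T4 ligase for 1 h at 37 °C, PCR-amplified and read on an Illumina NextSeq500. Each hexamer's frequency of reads for a factor, divided by the matching frequency for the tag-only sample, gives the binding signal.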

[2] = biological target: ETV5 (Homo sapiens, UniProt P41161 1-510); conditions: protein: recombinant; tags: N-terminal GST; dsDNA, one strand shown
Sequence of ETV5 (P41161 whole entry): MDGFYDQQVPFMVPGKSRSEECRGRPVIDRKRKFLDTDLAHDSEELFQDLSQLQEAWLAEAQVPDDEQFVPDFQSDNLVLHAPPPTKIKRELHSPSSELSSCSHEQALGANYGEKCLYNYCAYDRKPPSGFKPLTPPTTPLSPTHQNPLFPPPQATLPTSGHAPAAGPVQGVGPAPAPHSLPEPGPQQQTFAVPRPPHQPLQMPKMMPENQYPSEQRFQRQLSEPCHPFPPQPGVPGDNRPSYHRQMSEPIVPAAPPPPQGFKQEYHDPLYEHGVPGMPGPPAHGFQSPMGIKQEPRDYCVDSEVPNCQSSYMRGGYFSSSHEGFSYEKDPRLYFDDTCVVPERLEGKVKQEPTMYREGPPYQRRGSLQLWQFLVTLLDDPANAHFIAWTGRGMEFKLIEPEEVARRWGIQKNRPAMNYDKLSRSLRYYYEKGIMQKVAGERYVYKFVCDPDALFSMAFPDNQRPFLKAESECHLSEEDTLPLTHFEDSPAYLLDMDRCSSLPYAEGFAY
Summary of the method: as §1

[3] = biological target: HSF1 (Homo sapiens, UniProt Q00613 1-529); conditions: protein: recombinant; tags: N-terminal GST; chain copies: 3; dsDNA, one strand shown
Sequence of HSF1 (Q00613 whole entry): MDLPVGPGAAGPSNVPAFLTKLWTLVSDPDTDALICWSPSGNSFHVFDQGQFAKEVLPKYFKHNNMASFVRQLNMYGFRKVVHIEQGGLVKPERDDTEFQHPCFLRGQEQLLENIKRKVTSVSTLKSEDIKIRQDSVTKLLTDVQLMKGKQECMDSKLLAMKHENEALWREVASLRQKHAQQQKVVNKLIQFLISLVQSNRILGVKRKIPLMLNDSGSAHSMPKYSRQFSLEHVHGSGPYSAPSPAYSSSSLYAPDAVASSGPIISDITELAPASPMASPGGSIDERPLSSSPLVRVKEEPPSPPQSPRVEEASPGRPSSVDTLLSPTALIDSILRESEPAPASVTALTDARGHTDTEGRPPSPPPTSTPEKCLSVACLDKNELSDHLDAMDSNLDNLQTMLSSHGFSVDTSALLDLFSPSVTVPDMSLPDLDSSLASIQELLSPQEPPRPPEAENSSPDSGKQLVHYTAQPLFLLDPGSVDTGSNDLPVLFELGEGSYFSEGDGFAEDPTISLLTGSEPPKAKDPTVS
Summary of the method: as §1

[4] = biological target: T2, SPIC (Homo sapiens, UniProt Q8N5J4 1-248); conditions: protein: recombinant; tags: N-terminal GST; dsDNA, one strand shown
T2 sequence: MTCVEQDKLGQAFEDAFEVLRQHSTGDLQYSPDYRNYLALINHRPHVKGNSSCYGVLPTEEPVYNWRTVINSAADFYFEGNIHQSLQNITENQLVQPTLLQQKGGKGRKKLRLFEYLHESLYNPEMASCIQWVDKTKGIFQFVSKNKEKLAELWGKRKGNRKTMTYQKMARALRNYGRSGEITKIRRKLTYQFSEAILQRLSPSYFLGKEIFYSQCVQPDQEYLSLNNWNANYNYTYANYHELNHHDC
Summary of the method: as §1

[5] = biological target: ELF4 (Homo sapiens, UniProt Q99607 1-663); conditions: protein: recombinant; tags: N-terminal GST; dsDNA, one strand shown
Sequence of ELF4 (Q99607 whole entry): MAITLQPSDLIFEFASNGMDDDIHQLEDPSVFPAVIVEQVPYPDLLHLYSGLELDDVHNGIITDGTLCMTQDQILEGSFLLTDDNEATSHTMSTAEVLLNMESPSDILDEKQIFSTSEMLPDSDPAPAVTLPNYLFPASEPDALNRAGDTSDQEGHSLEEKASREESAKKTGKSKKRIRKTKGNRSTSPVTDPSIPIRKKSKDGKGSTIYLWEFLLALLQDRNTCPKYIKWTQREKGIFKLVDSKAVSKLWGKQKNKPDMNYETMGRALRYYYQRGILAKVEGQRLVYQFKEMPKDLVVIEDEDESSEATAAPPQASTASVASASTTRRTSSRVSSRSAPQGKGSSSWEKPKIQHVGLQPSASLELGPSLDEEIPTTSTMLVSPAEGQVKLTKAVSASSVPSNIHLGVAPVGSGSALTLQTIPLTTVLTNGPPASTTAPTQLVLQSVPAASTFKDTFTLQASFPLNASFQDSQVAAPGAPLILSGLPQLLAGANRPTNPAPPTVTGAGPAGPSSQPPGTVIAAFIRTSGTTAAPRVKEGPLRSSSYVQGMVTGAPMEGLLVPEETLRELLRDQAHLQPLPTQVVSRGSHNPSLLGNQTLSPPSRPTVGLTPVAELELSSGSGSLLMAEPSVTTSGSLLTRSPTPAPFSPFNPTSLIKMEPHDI
Summary of the method: as §1

[6] = biological target: T3, ELK4 (Homo sapiens, UniProt P28324-2 1-405); conditions: protein: recombinant; tags: N-terminal GST; dsDNA, one strand shown
T3 sequence: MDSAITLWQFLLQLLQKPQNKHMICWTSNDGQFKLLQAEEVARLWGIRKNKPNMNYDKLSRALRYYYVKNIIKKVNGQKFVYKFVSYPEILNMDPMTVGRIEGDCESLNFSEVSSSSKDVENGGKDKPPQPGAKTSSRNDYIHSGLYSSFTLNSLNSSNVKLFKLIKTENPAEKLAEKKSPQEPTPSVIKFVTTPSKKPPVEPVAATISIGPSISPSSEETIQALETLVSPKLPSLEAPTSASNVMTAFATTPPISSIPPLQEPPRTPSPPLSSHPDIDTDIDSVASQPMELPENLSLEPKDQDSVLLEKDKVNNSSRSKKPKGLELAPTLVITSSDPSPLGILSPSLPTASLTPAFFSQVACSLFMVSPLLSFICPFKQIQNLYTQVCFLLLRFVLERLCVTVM
Summary of the method: as §1

[7] = biological target: T4, ETV2 (Homo sapiens, UniProt O00321 1-342); conditions: protein: recombinant; tags: N-terminal GST; dsDNA, one strand shown
T4 sequence: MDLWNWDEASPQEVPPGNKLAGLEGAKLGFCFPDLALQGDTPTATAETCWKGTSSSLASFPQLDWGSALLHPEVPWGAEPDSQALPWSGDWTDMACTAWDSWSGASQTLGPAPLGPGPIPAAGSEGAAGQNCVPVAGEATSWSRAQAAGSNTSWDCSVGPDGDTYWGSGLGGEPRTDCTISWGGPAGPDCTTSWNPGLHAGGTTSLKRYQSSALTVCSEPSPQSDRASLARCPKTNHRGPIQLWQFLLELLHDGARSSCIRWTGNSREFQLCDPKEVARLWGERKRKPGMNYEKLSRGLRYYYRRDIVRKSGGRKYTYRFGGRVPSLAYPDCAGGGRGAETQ
Summary of the method: as §1

[8] = biological target: T5, ELF3 (Homo sapiens, UniProt P78545 1-371); conditions: protein: recombinant; tags: N-terminal GST; dsDNA, one strand shown
T5 sequence: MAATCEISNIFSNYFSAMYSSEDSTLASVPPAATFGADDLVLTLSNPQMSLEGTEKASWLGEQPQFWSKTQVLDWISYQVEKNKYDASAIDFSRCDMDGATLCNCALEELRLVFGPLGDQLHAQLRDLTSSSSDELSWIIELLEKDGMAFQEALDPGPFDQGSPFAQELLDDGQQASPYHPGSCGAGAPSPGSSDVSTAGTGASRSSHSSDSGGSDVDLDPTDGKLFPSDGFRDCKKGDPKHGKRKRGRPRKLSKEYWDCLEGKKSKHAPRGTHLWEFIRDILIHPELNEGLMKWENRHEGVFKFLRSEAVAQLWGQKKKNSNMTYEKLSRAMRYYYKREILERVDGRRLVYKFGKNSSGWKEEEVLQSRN
Summary of the method: as §1

[9] = biological target: CRX (Homo sapiens, UniProt O43186 1-299); conditions: protein: recombinant; tags: N-terminal GST; dsDNA, one strand shown
Sequence of CRX (O43186 whole entry): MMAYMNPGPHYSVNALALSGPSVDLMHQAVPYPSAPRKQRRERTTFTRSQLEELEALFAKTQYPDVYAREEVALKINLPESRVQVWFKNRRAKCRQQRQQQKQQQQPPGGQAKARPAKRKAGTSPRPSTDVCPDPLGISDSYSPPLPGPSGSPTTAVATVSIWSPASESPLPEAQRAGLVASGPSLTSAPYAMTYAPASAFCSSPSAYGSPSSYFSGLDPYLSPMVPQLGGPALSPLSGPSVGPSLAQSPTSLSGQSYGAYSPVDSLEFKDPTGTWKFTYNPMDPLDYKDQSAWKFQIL
Summary of the method: as §1

[10] = biological target: ETV1 (Homo sapiens, UniProt P50549 1-477); conditions: protein: recombinant; tags: N-terminal GST; dsDNA, one strand shown
Sequence of ETV1 (P50549 whole entry): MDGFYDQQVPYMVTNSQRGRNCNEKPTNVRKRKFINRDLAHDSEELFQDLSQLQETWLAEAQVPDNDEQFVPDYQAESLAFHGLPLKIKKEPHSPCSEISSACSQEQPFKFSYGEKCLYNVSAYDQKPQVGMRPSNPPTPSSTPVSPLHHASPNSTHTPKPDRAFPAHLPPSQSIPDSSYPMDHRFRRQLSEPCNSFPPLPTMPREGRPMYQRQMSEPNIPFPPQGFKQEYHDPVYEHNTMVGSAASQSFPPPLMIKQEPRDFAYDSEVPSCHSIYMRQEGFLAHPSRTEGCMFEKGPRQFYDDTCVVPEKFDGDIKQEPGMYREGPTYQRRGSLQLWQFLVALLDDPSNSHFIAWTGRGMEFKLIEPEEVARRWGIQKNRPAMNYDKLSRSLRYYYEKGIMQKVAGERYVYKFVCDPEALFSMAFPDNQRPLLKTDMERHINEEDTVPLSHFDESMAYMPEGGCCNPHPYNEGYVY
Summary of the method: as §1

[11] = biological target: T6, ERF (Homo sapiens, UniProt P50548 1-548); conditions: protein: recombinant; tags: N-terminal GST; dsDNA, one strand shown
T6 sequence: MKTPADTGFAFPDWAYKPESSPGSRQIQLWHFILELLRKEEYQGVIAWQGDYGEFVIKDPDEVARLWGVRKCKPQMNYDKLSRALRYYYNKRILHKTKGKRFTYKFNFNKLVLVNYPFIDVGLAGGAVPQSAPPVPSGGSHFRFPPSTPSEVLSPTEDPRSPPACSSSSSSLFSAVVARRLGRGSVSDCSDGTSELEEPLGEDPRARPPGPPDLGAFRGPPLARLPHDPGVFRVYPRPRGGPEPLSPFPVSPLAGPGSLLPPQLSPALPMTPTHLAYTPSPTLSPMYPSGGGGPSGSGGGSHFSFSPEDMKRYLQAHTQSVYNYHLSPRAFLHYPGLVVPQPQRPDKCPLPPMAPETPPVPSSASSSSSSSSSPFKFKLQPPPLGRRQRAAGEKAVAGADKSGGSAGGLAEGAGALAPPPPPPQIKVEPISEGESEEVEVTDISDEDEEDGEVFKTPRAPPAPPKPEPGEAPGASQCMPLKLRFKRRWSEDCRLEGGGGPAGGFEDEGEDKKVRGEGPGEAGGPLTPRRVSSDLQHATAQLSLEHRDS
Summary of the method: as §1

[12] = biological target: T7, ETV3L (Homo sapiens, UniProt Q6ZN32 1-361); conditions: protein: recombinant; tags: N-terminal GST; dsDNA, one strand shown
T7 sequence: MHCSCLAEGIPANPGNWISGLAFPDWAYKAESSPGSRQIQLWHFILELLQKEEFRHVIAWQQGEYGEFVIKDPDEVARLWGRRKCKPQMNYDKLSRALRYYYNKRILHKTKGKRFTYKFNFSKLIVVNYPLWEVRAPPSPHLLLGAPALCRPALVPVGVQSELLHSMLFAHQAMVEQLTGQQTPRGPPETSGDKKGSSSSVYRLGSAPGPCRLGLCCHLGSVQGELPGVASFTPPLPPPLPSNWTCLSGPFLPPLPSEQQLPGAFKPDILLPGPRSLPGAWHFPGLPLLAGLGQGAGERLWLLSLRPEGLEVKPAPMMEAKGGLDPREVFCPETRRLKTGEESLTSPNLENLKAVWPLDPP
Summary of the method: as §1

[13] = biological target: T8, ETS2 (Homo sapiens, UniProt P15036 1-469); conditions: protein: recombinant; tags: N-terminal GST; dsDNA, one strand shown
T8 sequence: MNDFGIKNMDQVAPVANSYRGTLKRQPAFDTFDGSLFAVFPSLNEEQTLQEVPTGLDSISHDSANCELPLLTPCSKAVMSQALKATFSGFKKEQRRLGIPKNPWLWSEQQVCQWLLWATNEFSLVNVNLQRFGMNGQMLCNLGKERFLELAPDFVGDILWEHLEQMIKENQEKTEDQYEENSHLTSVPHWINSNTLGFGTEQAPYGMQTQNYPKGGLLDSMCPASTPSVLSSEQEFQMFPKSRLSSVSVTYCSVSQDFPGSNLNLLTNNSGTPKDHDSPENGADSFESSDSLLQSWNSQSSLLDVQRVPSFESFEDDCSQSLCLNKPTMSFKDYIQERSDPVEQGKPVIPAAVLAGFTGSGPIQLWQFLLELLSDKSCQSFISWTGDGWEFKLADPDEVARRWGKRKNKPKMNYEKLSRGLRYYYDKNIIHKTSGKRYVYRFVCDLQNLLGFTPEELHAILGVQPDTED
Summary of the method: as §1

[14] = biological target: T9, SPDEF (Homo sapiens, UniProt O95238 1-335); conditions: protein: recombinant; tags: N-terminal GST; dsDNA, one strand shown
T9 sequence: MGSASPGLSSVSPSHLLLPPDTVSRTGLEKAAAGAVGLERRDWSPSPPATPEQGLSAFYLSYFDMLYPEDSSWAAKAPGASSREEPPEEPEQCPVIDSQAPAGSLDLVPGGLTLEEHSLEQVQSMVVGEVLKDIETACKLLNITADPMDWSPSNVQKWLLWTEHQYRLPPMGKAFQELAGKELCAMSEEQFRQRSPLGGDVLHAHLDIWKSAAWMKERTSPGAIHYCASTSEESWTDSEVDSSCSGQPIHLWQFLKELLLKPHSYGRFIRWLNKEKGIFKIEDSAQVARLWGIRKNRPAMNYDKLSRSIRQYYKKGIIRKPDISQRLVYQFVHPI
Summary of the method: as §1

[15] = biological target: T10, ETV7 (Homo sapiens, UniProt Q9Y603 1-341); conditions: protein: recombinant; tags: N-terminal GST; dsDNA, one strand shown
T10 sequence: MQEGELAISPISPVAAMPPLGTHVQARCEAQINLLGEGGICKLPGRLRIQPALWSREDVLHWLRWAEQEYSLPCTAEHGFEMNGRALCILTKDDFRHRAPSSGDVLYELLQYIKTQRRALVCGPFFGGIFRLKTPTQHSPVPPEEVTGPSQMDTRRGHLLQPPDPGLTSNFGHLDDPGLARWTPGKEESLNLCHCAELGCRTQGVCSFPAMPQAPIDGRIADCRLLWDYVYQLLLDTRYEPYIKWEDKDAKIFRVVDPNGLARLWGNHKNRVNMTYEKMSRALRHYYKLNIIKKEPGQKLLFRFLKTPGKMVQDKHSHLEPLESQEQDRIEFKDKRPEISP
Summary of the method: as §1

[16] = biological target: T11, ELF5 (Homo sapiens, UniProt Q9UKW6-2 1-255); conditions: protein: recombinant; tags: N-terminal GST; dsDNA, one strand shown
T11 sequence: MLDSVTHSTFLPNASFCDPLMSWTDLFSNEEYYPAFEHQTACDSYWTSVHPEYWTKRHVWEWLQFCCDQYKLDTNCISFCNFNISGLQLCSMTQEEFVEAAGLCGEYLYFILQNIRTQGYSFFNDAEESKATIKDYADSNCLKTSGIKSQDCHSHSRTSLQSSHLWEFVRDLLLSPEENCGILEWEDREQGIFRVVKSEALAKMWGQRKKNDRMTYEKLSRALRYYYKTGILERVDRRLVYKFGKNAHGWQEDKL
Summary of the method: as §1

[17] = biological target: T12, ETV3 (Homo sapiens, UniProt P41162-2 1-143); conditions: protein: recombinant; tags: N-terminal GST; dsDNA, one strand shown
T12 sequence: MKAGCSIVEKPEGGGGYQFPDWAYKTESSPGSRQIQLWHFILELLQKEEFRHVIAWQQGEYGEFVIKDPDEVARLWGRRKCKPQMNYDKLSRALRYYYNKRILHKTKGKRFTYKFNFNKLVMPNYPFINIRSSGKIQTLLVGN
Summary of the method: as §1

[18] = biological target: ETV6 (Homo sapiens, UniProt P41212 1-452); conditions: protein: recombinant; tags: N-terminal GST; dsDNA, one strand shown
Sequence of ETV6 (P41212 whole entry): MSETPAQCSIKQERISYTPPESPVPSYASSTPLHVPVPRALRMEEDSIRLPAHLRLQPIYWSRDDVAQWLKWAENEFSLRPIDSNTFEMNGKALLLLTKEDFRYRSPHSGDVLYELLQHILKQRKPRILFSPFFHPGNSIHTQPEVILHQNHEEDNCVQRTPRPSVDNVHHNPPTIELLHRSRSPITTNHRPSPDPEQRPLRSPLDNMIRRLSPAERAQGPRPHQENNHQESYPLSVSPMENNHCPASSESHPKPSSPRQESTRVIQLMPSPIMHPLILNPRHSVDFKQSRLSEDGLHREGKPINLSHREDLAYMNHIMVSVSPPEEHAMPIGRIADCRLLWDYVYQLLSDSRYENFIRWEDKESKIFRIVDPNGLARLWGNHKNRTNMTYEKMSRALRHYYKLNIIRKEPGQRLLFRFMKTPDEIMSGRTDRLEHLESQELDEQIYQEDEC
Summary of the method: as §1

Sequence: CTACTA
- binding signal [1]: 1.27 fold enrichment (6-mer frequency, TF over GST control)
- binding signal [2]: 1.31 fold enrichment (6-mer frequency, TF over GST control)
- binding signal [3]: 1.43 fold enrichment (6-mer frequency, TF over GST control)
- binding signal [4]: 1.4 fold enrichment (6-mer frequency, TF over GST control)
- binding signal [5]: 1.29 fold enrichment (6-mer frequency, TF over GST control)
- binding signal [6]: 1.37 fold enrichment (6-mer frequency, TF over GST control)
- binding signal [7]: 1.23 fold enrichment (6-mer frequency, TF over GST control)
- binding signal [8]: 1.35 fold enrichment (6-mer frequency, TF over GST control)
- binding signal [9]: 1.36 fold enrichment (6-mer frequency, TF over GST control)
- binding signal [10]: 1.18 fold enrichment (6-mer frequency, TF over GST control)
- binding signal [11]: 1.35 fold enrichment (6-mer frequency, TF over GST control)
- binding signal [12]: 1.29 fold enrichment (6-mer frequency, TF over GST control)
- binding signal [13]: 1.26 fold enrichment (6-mer frequency, TF over GST control)
- binding signal [14]: 1.28 fold enrichment (6-mer frequency, TF over GST control)
- binding signal [15]: 1.44 fold enrichment (6-mer frequency, TF over GST control)
- binding signal [16]: 1.24 fold enrichment (6-mer frequency, TF over GST control)
- binding signal [17]: 1.23 fold enrichment (6-mer frequency, TF over GST control)
- binding signal [18]: 1.46 fold enrichment (6-mer frequency, TF over GST control)

Reference: publication PMC7862700, “An all-to-all approach to the identification of sequence-specific readers for epigenetic DNA modifications on cytosine”
